# Experimental data from PubChem BioAssay.
# A number with no mark means an inactive call. The list shows a part of the results. The source made the active and inactive calls. Cut-off read from the data, not from the text of the source, unless noted: active = inhibition above about 11%; inactive = the rest.
# Columns and labels:
# [1] = target: Serine protease HTRA1 (Homo sapiens) (UniProt Q92743); test: confirming inhibition of human HTRA1 – biochemical, fluorescence polarization, confirmation (AID 540248;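 active = mean inhibition over three repeats above a set limit taken from the earlier primary screen, cut at about 37% in these data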;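 note: 0% = HTRA1 with DMSO and 100% = wells lacking HTRA1; inhibitors block probe binding so polarization drops and inhibition rises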); details: recombinant HTRA1, FP-rhodamine activity-based probe, at 5.96 µM, active compounds read high
# [2] = target: (Lyso)-N-acylphosphatidylethanolamine lipase (Mus musculus) (UniProt Q8VD66); test: mouse ABHD4 hydrolase blockers, triplicate – biochemical, fluorescence polarization, confirmation (AID 720658;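 active = mean inhibition across replicates above the hit cutoff set in the primary screen, cut at about 30% in these data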;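 note: 0% = wild-type ABHD4 with DMSO and 100% = catalytically dead S159A mutant with DMSO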); details: purified mABHD4, FP-Rh probe fluorescence polarization; at 8.92 µM; active compounds read high
# [3] = target: Toll-like receptor 9 (Homo sapiens) (UniProt Q9NR96); test: disruptors of TLR9 binding to MyD88 – cell-based, CHO, BLA complementation, fluorescence, triplicate, confirmation (AID 540250;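 active = mean inhibition across three repeats above about 21% taken from the earlier screen, limit read from the data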;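 note: blue over green emission ratio reports constitutive TLR9 MyD88 association via BLA complementation; 0% = DMSO vehicle wells and 100% = clavulanate BLA inhibitor wells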); details: CCF4 FRET ratio, at 4.98 µM, active compounds read high
# [4] = BLA reporter readout interference – cell-based, fluorescence, artefact control for TLR9-MyD88 binding inhibitor project (AID 540251;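 active = mean inhibition above a 50% cutoff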;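 note: counterscreen of TLR9-MyD88 hits on CMV-driven BLA in CHO-K1 cells; 0% = DMSO alone and 100% = clavulanate blocking BLA; higher means less blue over green ratio so more BLA blockade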); details: CHO-BLA cells, CCF4 FRET ratio, at 4.98 µM, active compounds read high
# [5] = CHO cell viability loss – luminescence, single concentration, cytotoxicity control for TLR9-MyD88 binding inhibitor project (AID 588336); details: TLR9-MyD88 CHO cells cytotoxicity, at 4.98 µM, active compounds read high
# [6] = target: Receptor-interacting serine/threonine-protein kinase 2 (Homo sapiens) (UniProt O43353); test: inhibitors of RIPK2 association with NOD2 – fluorescence, CHO cells, BLA complementation, triplicate, confirmation (AID 624370;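 active = mean inhibition across replicates above a set limit taken from the earlier primary screen, cut at about 21% in these data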;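 note: 0% = DMSO-only wells and the high end = clavulanate BLA-blocked wells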); details: CCF4 FRET, at 4.98 µM, active compounds read high
# [7] = BLA reporter readout interference – cell-based, CHO-K1 CMV-bla, CCF4 FRET, fluorescence, artefact control for NOD2-RIPK2 interaction inhibitor project, confirmation (AID 624371;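 active = mean inhibition above the low-control mean inhibition plus three low-control SD, cut at about 11% in these data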;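 note: 0% = DMSO only wells and 100% = clavulanate high control wells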); details: CCF4 FRET ratio, counterscreen, at 4.98 µM, active compounds read high
# [8] = target: Nuclear receptor coactivator 3 (Homo sapiens) (UniProt Q9Y6Q9); test: NCOA3 GAL4-fusion reporter inhibition – cell-based, luminescence, quadruplicate, confirmation (AID 588792;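 active = mean inhibition over 43.08%, the solvent-only control mean plus 3 SD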;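 note: 0% = DMSO treated cells and 100% = gossypol at 36 µM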); details: HEK293 GAL4-SRC3 luciferase reporter, at 3.6 µM, active compounds read high
# [9] = test system: transactivating tegument protein VP16 (Human herpesvirus 1), Gal4-VP16 luciferase reporter; test: repression of VP16-driven luciferase reporter – cell-based, luminescence, high throughput, counter-screen for SRC3 inhibitor project (AID 588794; in the data active = inhibition above about 30%); details: mammalian cells, at 3.6 µM, active compounds read high
# [10] = target: Nuclear receptor coactivator 1 (Homo sapiens) (UniProt Q15788); test: NCOA1 GAL4-fusion reporter inhibition – cell-based, luminescence, quadruplicate, confirmation (AID 588820;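 active = mean inhibition above 46.68%, the untreated control wells mean plus 3 SD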;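 note: 0% = DMSO wells and 100% = gossypol 36 µM treated wells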); details: HEK293 GAL4-SRC1 luciferase reporter, at 3.6 µM, active compounds read high
# [11] = repression of VP16-driven luciferase reporter – cell-based, luminescence, high throughput, counter-screen for SRC1 inhibitor project (AID 588824; in the data active = inhibition above about 25%); details: cell-based VP16 transactivation luciferase luminescence; at 3.6 µM; active compounds read high
# [12] = test system: transactivating tegument protein VP16 (Human herpesvirus 1); test: compounds suppressing VP16-driven luciferase signal – cell-based, luminescence, single concentration, counter-screen for SRC2 inhibitor project (AID 652007; in the data active = inhibition above about 36%); details: cell-based VP16 transactivation luciferase reporter, at 8.9 µM, active compounds read high
# [13] = target: Nuclear receptor coactivator 2 (Homo sapiens) (UniProt Q15596); test: inhibition of GAL4-SRC2 driven luciferase expression – cell-based, luminescence, HEK293, triplicate, confirmation (AID 652008;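 active = mean inhibition above 46.5%, the solvent-only control mean plus 3 SD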;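 note: 0% = DMSO-treated cells and 100% = Gossypol at 36 µM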); details: HEK293 GAL4-SRC2 luciferase reporter, at 8.9 µM, active compounds read high
# [14] = reduced OD of V66 E. coli with T4 gene 2 phage – absorbance, RecBCD inhibitor project, confirmation (AID 651982;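 active = mean inhibition over triplicates exceeding the hit threshold derived in the original primary screen, cut at about 11% in these data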); details: E. coli V66 + T4 2- phage, growth OD; at 11.9 µM; active compounds read high
# [15] = bacterial growth inhibition – absorbance, high throughput, counter-screen for RecBCD inhibitor project (AID 651983; in the data active = inhibition above about 20%;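 note: E. coli strain V66 grown with compound alone and no phage infection; 0% = bacteria with DMSO vehicle only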); details: E. coli viability, absorbance (OD) growth; at 11.9 µM; active compounds read high
# [16] = reduced optical density, T4-challenged addAB+ bacteria – absorbance, E. coli V3065, T4 phage, counter-screen for RecBCD inhibitor project, confirmation (AID 651984;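 active = mean inhibition above the solvent-only control wells' mean plus 3 SD, cut at about 22% in these data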;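 note: higher means less bacterial growth from phage killing when AddAB is blocked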); details: E. coli expressing H. pylori AddAB + T4 phage, OD growth; at 11.9 µM; active compounds read high; gene 2 mutant T4, recBCD-deleted host
# [17] = StAR promoter reporter inhibitors, counter-screen for LRH-1 inverse agonist project, cell-based, luminescence, high throughput (AID 651611; in the data active = inhibition above about 28%); details: StAR promoter luciferase reporter counterscreen, at 3.6 µM, active compounds read high
# [18] = target: Nuclear receptor subfamily 5 group A member 2 (Homo sapiens) (UniProt O00482); test: NR5A2 activity suppression in reporter cells – cell-based, luminescence, confirmation (AID 651613; in the data active = inhibition above about 42%;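 note: HEK293T cells co-transfected with LRH-1 and StAR promoter luciferase reporter; 0% = vehicle wells and 100% = parental cells lacking receptor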); details: cell-based LRH-1 luciferase reporter, inverse agonism; at 3.6 µM; active compounds read high
# [19] = target: Steroidogenic factor 1 (Homo sapiens) (UniProt Q13285); test: inverse agonism at SF1 nuclear receptor – cell-based, luminescence, high throughput, counter-screen for LRH-1 inverse agonist project (AID 651614; in the data active = inhibition above about 44%;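 note: cells cotransfected with StAR promoter reporter and SF1 expression vector; 0% = vehicle on cells with receptor and 100% = vehicle on cells lacking receptor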); details: cell-based SF1 luciferase reporter, at 3.6 µM, active compounds read high
# [20] = compounds suppressing VP16-driven luciferase signal – cell-based, luminescence, high throughput, counter-screen for LRH-1 inverse agonist project (AID 651615; in the data active = inhibition above about 33%); details: Gal4-VP16 luciferase reporter cells, at 3.6 µM, active compounds read high
# [21] = BSA probe fluorescence interference – biochemical, TAMRA-labeled BSA, counter-screen for TCR-CD3 interaction inhibitor project (AID 652035; in the data active = inhibition above about 23%;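 note: 0% = buffer low control and 100% = reference high control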); details: TAMRA-labeled BSA probe fluorescence counterscreen; at 9.4 µM; active compounds read high
# [22] = test system: T-cell receptor (TCR)-CD3 interaction, human; test: blockers of TCR binding to CD3 – biochemical, fluorescence, TAMRA-labeled TCR probe, confirmation (AID 652036; in the data active = inhibition above about 19%); details: TAMRA-labeled TCR probe fluorescence binding assay; at 9.4 µM; active compounds read high
# [23] = VP16-driven transactivation reporter suppression – cell-based, luminescence, HEK293, counter-screen for COUP-TFII antagonist project (AID 687007; in the data active = inhibition above about 13%); details: HEK293 Gal4-VP16 luciferase reporter, at 8.5 µM, active compounds read high
# [24] = target: COUP transcription factor 2 (Homo sapiens) (UniProt P24468); test: retest of COUP-TFII reporter suppressors – cell-based, luciferase reporter, HEK293, triplicate, confirmation (AID 687008;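 active = mean inhibition over three repeats above a set limit taken from the earlier primary screen, cut at about 38% in these data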;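 note: 100% = cells given the luciferase reporter alone without the COUP-TF2 vector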); details: HEK293 NGFI-A luciferase reporter, luminescence; at 8.5 µM; active compounds read high
# [25] = target: Galanin receptor type 2 (Homo sapiens) (UniProt O43603); test: blockers of human galanin receptor 2 – cell-based, confirmation (AID 866; in the data active = inhibition above about 27%;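 note: cells stimulated with galanin at about its EC80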); details: GALR2-expressing cells, antagonist mode, at 4 µM, active compounds read high
# [26] = nonspecific BLA reporter inhibition – CHO NFAT-bla cells, FRET readout, counter-screen for GALR2 antagonist project, confirmation (AID 867;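 active = inhibition above the mean inhibition across tested compounds plus 3 SD, cut at about 27% in these data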;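 note: 0% = 500 nM thapsigargin stimulated wells and 100% = unstimulated BSA only wells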); details: beta-lactamase FRET, thapsigargin-stimulated, at 4.2 µM, active compounds read high
# Receptor-interacting serine/threonine-protein kinase 2 (Homo sapiens), sequence (O43353 whole entry, looked up): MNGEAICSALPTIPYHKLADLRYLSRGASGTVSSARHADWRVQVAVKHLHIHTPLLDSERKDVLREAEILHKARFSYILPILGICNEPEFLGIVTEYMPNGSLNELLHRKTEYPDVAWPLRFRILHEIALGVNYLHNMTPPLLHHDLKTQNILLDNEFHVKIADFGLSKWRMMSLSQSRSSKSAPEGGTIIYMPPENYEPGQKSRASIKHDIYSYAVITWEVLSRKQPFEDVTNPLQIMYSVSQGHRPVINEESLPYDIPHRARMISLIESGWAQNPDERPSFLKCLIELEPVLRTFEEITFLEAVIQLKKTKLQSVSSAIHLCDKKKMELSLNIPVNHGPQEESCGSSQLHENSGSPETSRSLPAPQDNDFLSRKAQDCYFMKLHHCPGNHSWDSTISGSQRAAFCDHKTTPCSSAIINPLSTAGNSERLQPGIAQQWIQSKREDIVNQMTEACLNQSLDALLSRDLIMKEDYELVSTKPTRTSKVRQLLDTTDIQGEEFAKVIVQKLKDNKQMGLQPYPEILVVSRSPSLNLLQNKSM
# Toll-like receptor 9 (Homo sapiens), sequence (Q9NR96 whole entry, looked up): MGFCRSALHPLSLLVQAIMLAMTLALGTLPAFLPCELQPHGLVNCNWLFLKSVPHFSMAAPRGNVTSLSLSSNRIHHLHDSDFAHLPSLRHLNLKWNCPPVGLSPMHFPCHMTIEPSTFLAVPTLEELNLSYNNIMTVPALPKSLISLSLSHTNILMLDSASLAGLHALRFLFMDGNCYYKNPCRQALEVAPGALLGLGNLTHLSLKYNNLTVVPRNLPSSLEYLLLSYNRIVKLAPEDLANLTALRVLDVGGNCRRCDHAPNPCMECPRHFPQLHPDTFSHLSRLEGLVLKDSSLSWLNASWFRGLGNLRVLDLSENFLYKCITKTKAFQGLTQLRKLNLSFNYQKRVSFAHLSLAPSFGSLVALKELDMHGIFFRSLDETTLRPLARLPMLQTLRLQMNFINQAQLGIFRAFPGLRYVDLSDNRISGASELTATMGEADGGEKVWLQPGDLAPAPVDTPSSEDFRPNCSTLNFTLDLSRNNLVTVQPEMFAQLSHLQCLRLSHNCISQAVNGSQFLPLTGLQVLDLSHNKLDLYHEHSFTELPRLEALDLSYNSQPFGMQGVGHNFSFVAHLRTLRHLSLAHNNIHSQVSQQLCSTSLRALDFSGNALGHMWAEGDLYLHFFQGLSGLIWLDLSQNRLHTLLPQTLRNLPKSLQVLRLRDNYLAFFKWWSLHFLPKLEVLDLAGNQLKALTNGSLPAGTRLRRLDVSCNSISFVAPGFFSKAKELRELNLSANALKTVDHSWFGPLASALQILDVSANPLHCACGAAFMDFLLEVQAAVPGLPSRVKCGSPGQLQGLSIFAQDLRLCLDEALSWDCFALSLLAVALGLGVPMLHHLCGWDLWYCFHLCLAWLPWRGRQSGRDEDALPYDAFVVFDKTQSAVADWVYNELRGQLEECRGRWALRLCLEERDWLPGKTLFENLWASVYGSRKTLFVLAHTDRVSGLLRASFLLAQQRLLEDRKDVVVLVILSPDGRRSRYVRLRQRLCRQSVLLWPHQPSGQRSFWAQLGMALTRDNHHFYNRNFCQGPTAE
# (Lyso)-N-acylphosphatidylethanolamine lipase (Mus musculus), sequence (Q8VD66 whole entry, looked up): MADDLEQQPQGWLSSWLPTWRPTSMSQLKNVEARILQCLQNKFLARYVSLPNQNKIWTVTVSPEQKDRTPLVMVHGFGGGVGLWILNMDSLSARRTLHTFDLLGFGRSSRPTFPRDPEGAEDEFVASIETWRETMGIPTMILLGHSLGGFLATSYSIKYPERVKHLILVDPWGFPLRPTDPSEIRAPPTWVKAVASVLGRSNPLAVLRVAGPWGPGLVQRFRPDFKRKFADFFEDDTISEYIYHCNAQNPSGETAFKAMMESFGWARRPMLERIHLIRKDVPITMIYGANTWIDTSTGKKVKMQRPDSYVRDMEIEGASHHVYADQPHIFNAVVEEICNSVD
# Nuclear receptor coactivator 3 (Homo sapiens), sequence (Q9Y6Q9 whole entry, looked up, the tested form may be a part): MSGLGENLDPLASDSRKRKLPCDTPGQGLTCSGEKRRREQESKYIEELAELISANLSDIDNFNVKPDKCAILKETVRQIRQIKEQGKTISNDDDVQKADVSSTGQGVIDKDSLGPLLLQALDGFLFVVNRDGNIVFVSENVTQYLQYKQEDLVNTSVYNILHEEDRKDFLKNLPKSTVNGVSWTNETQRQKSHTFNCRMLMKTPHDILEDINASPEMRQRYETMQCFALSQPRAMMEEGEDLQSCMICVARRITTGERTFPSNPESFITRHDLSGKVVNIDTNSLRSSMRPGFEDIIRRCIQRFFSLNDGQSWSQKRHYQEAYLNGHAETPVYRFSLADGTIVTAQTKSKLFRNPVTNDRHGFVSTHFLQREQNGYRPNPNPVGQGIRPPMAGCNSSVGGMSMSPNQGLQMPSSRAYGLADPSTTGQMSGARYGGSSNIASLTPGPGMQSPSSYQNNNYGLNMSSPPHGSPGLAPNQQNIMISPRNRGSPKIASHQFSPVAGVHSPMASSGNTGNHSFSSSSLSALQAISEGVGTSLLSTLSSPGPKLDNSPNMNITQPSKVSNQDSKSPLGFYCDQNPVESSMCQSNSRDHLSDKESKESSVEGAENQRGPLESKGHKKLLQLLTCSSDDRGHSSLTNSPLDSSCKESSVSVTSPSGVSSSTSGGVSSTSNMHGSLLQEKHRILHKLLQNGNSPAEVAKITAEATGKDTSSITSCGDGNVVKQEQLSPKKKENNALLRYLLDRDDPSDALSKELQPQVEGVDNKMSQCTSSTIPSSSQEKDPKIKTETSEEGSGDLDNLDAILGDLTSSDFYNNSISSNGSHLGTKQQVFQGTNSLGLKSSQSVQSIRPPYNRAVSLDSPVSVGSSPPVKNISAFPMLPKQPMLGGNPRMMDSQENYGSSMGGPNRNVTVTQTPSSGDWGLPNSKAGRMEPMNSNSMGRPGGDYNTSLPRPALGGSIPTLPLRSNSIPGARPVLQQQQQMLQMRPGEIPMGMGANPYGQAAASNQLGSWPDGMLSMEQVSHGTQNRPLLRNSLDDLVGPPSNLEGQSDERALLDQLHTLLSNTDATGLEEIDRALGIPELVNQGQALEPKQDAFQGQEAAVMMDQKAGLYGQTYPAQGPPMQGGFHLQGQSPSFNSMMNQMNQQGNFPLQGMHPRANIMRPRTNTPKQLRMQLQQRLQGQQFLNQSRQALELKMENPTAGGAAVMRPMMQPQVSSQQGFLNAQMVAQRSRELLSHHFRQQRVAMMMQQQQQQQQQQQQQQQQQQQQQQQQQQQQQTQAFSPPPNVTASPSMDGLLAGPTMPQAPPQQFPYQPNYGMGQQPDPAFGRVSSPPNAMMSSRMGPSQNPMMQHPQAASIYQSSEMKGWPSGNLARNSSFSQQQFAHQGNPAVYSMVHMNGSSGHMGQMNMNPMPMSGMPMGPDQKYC
# Steroidogenic factor 1 (Homo sapiens), sequence (Q13285 whole entry, looked up, the tested form may be a part): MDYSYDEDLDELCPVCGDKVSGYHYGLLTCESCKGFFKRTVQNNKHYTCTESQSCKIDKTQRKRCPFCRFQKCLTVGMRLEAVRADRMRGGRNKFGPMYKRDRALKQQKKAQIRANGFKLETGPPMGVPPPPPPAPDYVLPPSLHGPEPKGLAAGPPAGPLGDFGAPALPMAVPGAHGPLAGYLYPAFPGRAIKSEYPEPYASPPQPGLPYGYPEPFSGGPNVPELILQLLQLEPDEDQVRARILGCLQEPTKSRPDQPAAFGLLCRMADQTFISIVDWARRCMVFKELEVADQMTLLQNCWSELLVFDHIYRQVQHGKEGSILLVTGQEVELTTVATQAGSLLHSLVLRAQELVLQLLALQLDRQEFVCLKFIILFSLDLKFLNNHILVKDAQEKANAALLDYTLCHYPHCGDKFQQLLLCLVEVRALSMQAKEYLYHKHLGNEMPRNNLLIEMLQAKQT
# COUP transcription factor 2 (Homo sapiens), sequence (P24468 whole entry, looked up): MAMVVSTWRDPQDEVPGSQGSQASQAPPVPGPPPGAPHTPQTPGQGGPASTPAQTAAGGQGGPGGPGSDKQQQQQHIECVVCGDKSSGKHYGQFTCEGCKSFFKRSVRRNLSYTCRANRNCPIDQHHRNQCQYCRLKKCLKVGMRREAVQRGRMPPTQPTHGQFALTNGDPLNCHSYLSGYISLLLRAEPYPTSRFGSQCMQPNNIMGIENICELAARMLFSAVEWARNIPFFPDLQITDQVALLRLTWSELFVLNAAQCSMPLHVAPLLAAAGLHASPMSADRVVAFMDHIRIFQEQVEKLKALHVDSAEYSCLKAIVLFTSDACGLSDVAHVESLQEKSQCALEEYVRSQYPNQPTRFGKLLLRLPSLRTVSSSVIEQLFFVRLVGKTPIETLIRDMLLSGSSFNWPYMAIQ
# Nuclear receptor subfamily 5 group A member 2 (Homo sapiens), sequence (O00482 whole entry, looked up): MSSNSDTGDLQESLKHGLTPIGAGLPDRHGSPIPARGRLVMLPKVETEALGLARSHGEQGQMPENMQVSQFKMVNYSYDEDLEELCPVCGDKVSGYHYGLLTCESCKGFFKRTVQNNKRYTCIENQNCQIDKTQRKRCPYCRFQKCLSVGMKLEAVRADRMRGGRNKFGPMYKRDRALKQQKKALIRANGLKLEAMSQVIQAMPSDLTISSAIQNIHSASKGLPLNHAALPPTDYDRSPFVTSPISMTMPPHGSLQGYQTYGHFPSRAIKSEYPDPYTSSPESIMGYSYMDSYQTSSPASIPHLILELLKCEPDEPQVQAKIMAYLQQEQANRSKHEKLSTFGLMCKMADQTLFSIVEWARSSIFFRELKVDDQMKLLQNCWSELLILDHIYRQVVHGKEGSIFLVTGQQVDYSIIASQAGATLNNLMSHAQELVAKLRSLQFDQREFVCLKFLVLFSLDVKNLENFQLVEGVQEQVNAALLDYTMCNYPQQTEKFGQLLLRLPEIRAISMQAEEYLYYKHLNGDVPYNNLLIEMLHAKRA
structure (smiles),measurement,setting,value
COc1ccccc1C1=Nc2cccc3cccc(c23)N1,inhibition,[1],67.4% (active)
same,inhibition,[2],60.5% (active)
Cc1cc2oc3ccc(NCCC4CCCN4C)cc3c(=O)c2cc1C (stereo unspecified),inhibition,[3],19.1%
same,inhibition,[4],16.7%
same,inhibition,[5],31% (active)
same,inhibition,[6],42.8% (active)
same,inhibition,[7],38.5% (active)
COc1ccccc1/C=C/C(=O)OCC(=O)NC1CCCCCC1,inhibition,[3],-4.73%
same,inhibition,[4],-6.03%
same,inhibition,[5],0.37%
COc1cccc2sc(NNC(=O)c3nc4ccccc4s3)nc12,inhibition,[1],130% (active)
O=C(COC(=O)c1c2c(nc3ccccc13)/C(=C\c1cccs1)CCC2)Nc1ccccc1Cl,inhibition,[3],11.4%
same,inhibition,[4],18.4%
same,inhibition,[5],-3.1%
CC(=O)Nc1ccc(S(=O)(=O)Nc2ccc(N3CCCCC3)cc2)cc1,inhibition,[1],63.4% (active)
same,inhibition,[8],-3.95%
same,inhibition,[9],0.96%
same,inhibition,[10],4.11%
same,inhibition,[11],2.83%
same,inhibition,[12],-15.4%
same,inhibition,[13],14.9%
CC1(C)CC(=O)C(C2c3ccccc3S(=O)(=O)c3ccccc32)C(=O)C1,inhibition,[3],-5.15%
same,inhibition,[4],-0.53%
same,inhibition,[5],2.02%
CC(=O)N1CCN(c2ccc(NCc3ccc(C(C)C)cc3)cc2)CC1,inhibition,[1],12.7%
O=[N+]([O-])c1c(NCCO)cc(Sc2nc3ccccc3s2)c2nonc12,inhibition,[3],71.1% (active)
same,inhibition,[4],17.3%
same,inhibition,[5],98.7% (active)
COc1ccc(-c2nn(-c3ccccc3)cc2/C=N/Nc2ccccn2)cc1OC,inhibition,[3],2.6%
same,inhibition,[4],2.28%
same,inhibition,[5],4.63%
Cc1cc(C)nc(SCc2ccccc2C#N)n1,inhibition,[3],1.99%
same,inhibition,[4],0.68%
same,inhibition,[5],2.36%
CC[C@@H]1Cc2cc(O)ccc2C2=C1c1ccc(O)cc1C[C@H]2CC,inhibition,[1],47% (active)
same,inhibition,[2],31% (active)
COc1ccc(-c2cc(C(F)(F)F)nc(S(C)(=O)=O)n2)cc1OC,inhibition,[3],28.8% (active)
same,inhibition,[4],5.84%
same,inhibition,[5],85.2% (active)
same,inhibition,[6],42.1% (active)
same,inhibition,[7],14.4% (active)
CS(=O)(=O)c1sc2nc(-c3ccccc3)cc(-c3ccccc3)c2c1N,inhibition,[3],31.1% (active)
same,inhibition,[4],31.6%
same,inhibition,[5],-0.85%
CCOC(=O)C1Nc2ccc(C(F)(F)F)cc2C2C=CCC12 (stereo unspecified),inhibition,[1],30.3%
same,inhibition,[2],24.3%
COc1cc(C(=O)N2C(=O)c3cccc(N)c3C2=O)cc(OC)c1OC,inhibition,[3],11.4%
same,inhibition,[4],13.3%
same,inhibition,[5],1.27%
CNC(=S)N/N=C/c1ccc(OCc2ccccc2)c(Br)c1,inhibition,[3],27.6% (active)
same,inhibition,[4],27.6%
same,inhibition,[5],43.4% (active)
same,inhibition,[6],54.2% (active)
same,inhibition,[7],52.8% (active)
Cc1cc(-c2csc(N)n2)c(C)n1Cc1ccccc1,inhibition,[1],30.6%
O=C1C(Cl)=C(Oc2ccccc2)C(=O)c2ccccc21,inhibition,[3],79% (active)
same,inhibition,[4],17.5%
same,inhibition,[5],96.2% (active)
COc1ccc(OC)c(N=Cc2c(O)[nH]c3ccccc23)c1,inhibition,[3],-1.61%
same,inhibition,[4],1.7%
same,inhibition,[5],19.8% (active)
same,inhibition,[6],61.8% (active)
same,inhibition,[7],59.3% (active)
C[N+](C)(C)CCNC(=O)c1cc[n+](Cc2ccccc2)c(/C=N/O)c1,inhibition,[3],7.66%
same,inhibition,[4],6.76%
same,inhibition,[5],-0.18%
Brc1ccccc1C1Nc2cccc3cccc(c23)N1,inhibition,[1],2.05%
same,inhibition,[2],42.5% (active)
Oc1c(CN2CCN(c3ccc(F)cc3)CC2)cc(Cl)c2cccnc12,inhibition,[1],50.9% (active)
same,inhibition,[8],52.3% (active)
same,inhibition,[9],42.8% (active)
same,inhibition,[14],4.78%
same,inhibition,[15],6.62%
same,inhibition,[16],3.33%
COc1cccc2c1C(=O)c1c(O)c3c(c(O)c1C2=O)CC(O)(C(C)=NNC(=O)c1ccc(Cl)c(Cl)c1)CC3OC1CC(N)C(O)C(C)O1 (stereo unspecified),inhibition,[1],69.6% (active)
same,inhibition,[17],72.7% (active)
same,inhibition,[18],75.1% (active)
same,inhibition,[19],94.8% (active)
same,inhibition,[20],65.9% (active)
same,inhibition,[21],159% (active)
same,inhibition,[22],126% (active)
same,inhibition,[23],41.2% (active)
same,inhibition,[24],32.5%
COc1ccccc1CSc1ncc(-c2ccc([N+](=O)[O-])cc2)[nH]1,inhibition,[3],5.87%
same,inhibition,[4],9.21%
same,inhibition,[5],2.09%
same,inhibition,[6],28.2% (active)
same,inhibition,[7],21.9% (active)
O=[N+]([O-])c1ccc(N/N=C/c2ccccc2)cc1,inhibition,[3],13.7%
same,inhibition,[4],10.7%
same,inhibition,[5],3.89%
same,inhibition,[6],17.7%
same,inhibition,[7],20% (active)
COC(=O)Cc1cc(=O)oc2c(C)c(O)ccc12,inhibition,[25],7.7%
same,inhibition,[26],16.5%
same,inhibition,[3],13.3%
same,inhibition,[4],16.3%
same,inhibition,[5],-0.43%
same,inhibition,[6],23.8% (active)
same,inhibition,[7],28.6% (active)
CC(=N\NC(=O)c1cc(Br)ccc1O)/C(=N/O)C(=O)Nc1ccccc1,inhibition,[1],55.9% (active)
same,inhibition,[21],-21.4%
same,inhibition,[22],16.5%
CCOc1ccc(C2=CC(c3ccccc3)n3ncnc3N2)cc1 (stereo unspecified),inhibition,[3],-2.09%
same,inhibition,[4],-1.41%
same,inhibition,[5],-1.28%
